Screens from PubChem.
TRHR PAM: allosteric enhancers of human TRH receptor. P34981. TRHR cells, fluo-8 calcium fluorescence, EC20 TRH enhancement. enhancement, % at 2 µM. actives 0.66% (n = 360,000). AID 493056; in the data active = enhancement above about 30%; note: 0% is about no effect
Target sequence (P34981 whole entry, looked up): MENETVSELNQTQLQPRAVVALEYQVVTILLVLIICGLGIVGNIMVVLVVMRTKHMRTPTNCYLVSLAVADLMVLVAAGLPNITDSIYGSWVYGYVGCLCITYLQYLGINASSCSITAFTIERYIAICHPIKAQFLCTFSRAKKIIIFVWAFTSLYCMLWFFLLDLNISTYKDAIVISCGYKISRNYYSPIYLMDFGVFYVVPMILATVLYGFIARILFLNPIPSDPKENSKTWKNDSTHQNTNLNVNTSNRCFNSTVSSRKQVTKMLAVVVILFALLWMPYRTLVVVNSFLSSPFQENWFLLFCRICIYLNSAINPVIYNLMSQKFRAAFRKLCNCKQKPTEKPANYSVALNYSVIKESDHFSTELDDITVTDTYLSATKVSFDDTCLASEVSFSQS
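TRHR-expressing cells loaded with fluo-8 calcium dye were read kinetically (ex 480/em 530) during compound addition, then stimulated with an EC20 of TRH (10 nM final). Enhancement of the Gq-mediated intracellular calcium response was scored.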
TRHR agonist: TRH receptor (human) agonism; P34981; TRHR cells, calcium flux fluo-8, FDSS agonist mode; activation, % at 2 µM; actives 0.18% (n = 360,000); note: 0% is about no effect
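TRHR-expressing cells loaded with fluo-8 calcium dye; 23 nL library compound pin-transferred, kinetic FDSS fluorescence (Ex 480/Em 530) recorded about 180 s for agonist-induced calcium release, before a 10 nM TRH EC20 addition for potentiator mode.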
D1 PAM: potentiators of human D1 dopamine receptor | P21728 | HEK293 TREx D1 cells, calcium flux, dopamine EC20 potentiation | potentiation, % at 10 µM | actives 0.036% (n = 360,000) | AID 504651; in the data active = potentiation above about 30%; note: 0% is about no effect
D1 ag: human D1 receptor agonism; P21728; HEK293 T-REx D1 cells, calcium flux, agonist mode; activation, % at 2 µM; actives 1% (n = 360,000); note: 0% is about no effect
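Agonism was scored from calcium flux recorded over 180 s (1 read/s) after pintool compound addition, following a 10-cycle baseline. Cells were inducible force-coupled HEK293 TREx D1, plated overnight at 30 C and loaded with no-wash calcium dye.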
D1 antagonist: antagonists of human D1 dopamine receptor; P21728; HEK293 TREx D1 cells, calcium flux, dopamine EC80; stronger effect = lower value; activity change, negative = inhibition, % at 10 µM; actives 3.2% (n = 360,000); in the data active = activity change below about -30%; note: % is set by controls: 0 for no effect and ±100 for the full control effect
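After overnight tetracycline induction at 30 C, force-coupled D1 HEK293 cells took up a no-wash calcium dye at room temperature. Compounds were added and monitored 180 s, and the response to EC80 dopamine was then recorded.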
* hit, by the source's call; . = not tested or not shown. The list is not random: actives were taken first. Their share in the collection is about 4.6%. Cut-off read from the data, not from the text of the source, unless noted: active = activation above about 30%; inactive = the rest.

SMILES	TRHR PAM	TRHR agonist	D1 PAM	D1 ag	D1 antagonist
CCOC(=O)C1=C(N)Oc2c(c(=O)[nH]c3ccccc23)C1c1ccccc1 (stereo not given)	6	-1	-3	3	-87*
CSc1oc(-c2ccco2)nc1S(=O)(=O)c1ccccc1	-9	0	8	0	10
COc1cccc(C(=O)NC(C)c2ccc(Br)cc2)c1 (stereo not given)	-3	0	-2	8	2
Cc1ccc(S(=O)(=O)N2CCCC(C(=O)Nc3ccc(C(=O)O)cc3)C2)cc1Cl (stereo not given)	-2	0	-12	2	-33*
COc1ccc(-c2noc(CCCC(=O)NCC3CCCO3)n2)cc1 (stereo not given)	2	0	-3	7	0
Cc1onc(-c2ccccc2)c1C(=O)OCC(=O)Nc1ccc(C#N)cc1	-7	0	-2	10	-31*
CC(=O)N1CCC(N(C(=O)Nc2ccc(C)c(F)c2)C(C)C)CC1	-1	0	2	-2	-48*
O=C(NCC1CCN(Cc2cccc(Cl)c2)CC1)Nc1ccc(Cl)cc1	10	2	-19	31*	-73*
COc1ccc(N=Nc2nc3cc(Br)c(Br)cc3n2C)c(OC)c1	-2	55*	-5	88*	-12
CC(C)[C@H](NC(=O)N1CC(=O)Nc2ccccc21)C(=O)N1CCC[C@H]1C(=O)O	-2	0	-1	2	-9
COc1cc(C(=O)Nc2nnc(C3CC3)s2)ccc1OCc1c(C)noc1C	-1	0	-5	2	-32*
CCOc1cccc(CN(CC)CC2CCCN(CCc3cccc(OC)c3)C2)c1O (stereo not given)	34*	0	-11	4	-17
Cc1[nH]n(C2=NCCS2)c(=O)c1N=Nc1cccc(C(F)(F)F)c1	-5	7	-4	62*	5
COC(=O)c1ccc(-n2nnc(-c3nsc(NC(=O)c4ccc(Cl)cc4)n3)c2C)cc1	3	2	1	3	-55*
CCN(Cc1ccccc1)S(=O)(=O)c1ccc(OC)cc1	1	-1	4	6	-34*
NC(=O)c1ccc(NC(=O)COC(=O)CCCc2c[nH]c3ccccc23)cc1	-3	1	-1	2	-30*
CCOc1ccc(S(=O)(=O)Nc2cccc(C(=O)N(C)Cc3cccc(OC)c3OC)c2)cc1	2	-1	-6	7	-32*
Cc1cccc(NS(=O)(=O)c2ccc3[nH]c4c(c3c2)CCCCCC4)c1	-2	0	-6	1	-87*
Cc1c(N)c(=O)n(-c2ccccc2)n1C	4	0	-6	-1	2
Cc1ccc(CCNC(=O)C2CC(c3cc(C(F)(F)F)cc(C(F)(F)F)c3)=NO2)cc1 (stereo not given)	2	1	5	14	14
N#Cc1cccc(C#N)c1Oc1ccc(S(=O)(=O)Nc2ccc(Cl)cc2)cc1	2	2	-4	12	-38*
O=C(NCC1CCCO1)C1c2ccccc2Oc2ccccc21 (stereo not given)	3	0	5	1	-4
O=C(Oc1ccc(-c2nnco2)cc1)N(c1ccccc1)c1ccccc1	-2	-1	-3	-1	-11
CC(NC(=O)C1CCCN(S(=O)(=O)c2cccs2)C1)c1ccccc1 (stereo not given)	7	0	-1	30*	-26
CCc1occc(=O)c1Oc1cc(NN2CCCCC2)c([N+](=O)[O-])cc1[N+](=O)[O-]	10	-1	12	1	4
SMILES	TRHR PAM	TRHR agonist	D1 PAM	D1 ag	D1 antagonist
C=CCOC(=O)C1=C(C)NC(SCC(=O)Nc2nccs2)=C(C#N)C1c1ccc(Cl)cc1 (stereo not given)	2	0	-14	1	-70*
COc1ccc(CCC(C(O)C(F)(F)F)S(=O)c2ccccc2)cc1 (stereo not given)	-7	0	-2	2	0
O=C(Nc1ccc(N2CCOCC2)cc1)c1ccc2nc(-c3ccco3)c(-c3ccco3)nc2c1	-3	0	-2	3	-18
O=C(CN1c2ccccc2Sc2ccccc21)NNC(=O)Nc1ccc(Cl)c(Cl)c1	-2	0	-11	2	-3
CO[C@H]1C[C@@H]2CC[C@@H](C)[C@@](O)(O2)C(=O)C(=O)N2CCCC[C@H]2C(=O)O[C@H]([C@H](C)C[C@@H]2CC[C@@H](O)[C@H](OC)C2)CC(=O)[C@H](C)C=C(C)[C@@H](O)[C@@H](OC)C(=O)[C@H](C)C[C@H](C)C=CC=CC=C1C	16	1	4	1	-10
O=C(Nc1ccc(S(=O)(=O)N2CCCCCC2)cc1)c1[nH]ncc1[N+](=O)[O-]	0	0	-6	7	-34*
CCC(C)c1ccccc1OCCOCCN1CCCC1 (stereo not given)	-4	0	-18	10	-30*
C=CCc1ccccc1OCCSc1nc2ccc([N+](=O)[O-])cc2s1	-2	1	1	18	-13
